Source: PubChem (National Center for Advancing Translational Sciences (NCATS))
HCV inhibitor = blocks hepatitis C virus; Potency, µM (top dose mostly 41.8 µM), actives largely listed as inhibitors; 3.4% of 340,000 active; Huh7.5.1 HCVcc-Cre infection, luciferase reporter, 44 h; active = well fitted inhibition curve with a large enough effect; inconclusive = small, poorly fitted or top-dose-only effect, or another doubt; inactive = no such curve, though single readings can be large or run the other way
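1,000 cells/well; 4 h culture; + compound; + HCVcc-Cre (~0.5 moi); 44 h; luciferase substrate, RT 15 min; read 15 sec.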
HCMV inh = blocks human cytomegalovirus replication; HFF cells, HCMV-luciferase reporter, 72 h; stronger effect = lower value; activity change, negative = inhibition, % at 57.5 µM; 4.5% of 410,000 active; AID 1259415; in the data active = activity change below about -60%; inconclusive = no clear call, values can overlap the other calls; inactive = above about -39%
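Human foreskin fibroblasts infected with luciferase-reporter HCMV at MOI 1 PFU/cell, compounds at two doses. Luciferase measured 72 h post infection; normalized to buffer-only basal and Salinomycin (10uM) controls.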
FMDV antiviral = antivirals against foot and mouth disease virus | FMDV antiviral cell-based qHTS | Potency, µM (series often up to 57.9 µM), hits mostly inhibitors | 1.2% of 410,000 active; calls by dose curve; tested in HEK293T cells; note: read-out not given here; nearly all actives have a fitted effect of over 45% in size
Marburg entry inh = blocks Marburg virus binding to or entry into cells; Marburg virus pseudotyped entry inhibition, cell reporter; AID 540276; 1.8% of 300,000 active; Potency, µM (series often up to 37.8 µM), usual class: inhibitors; calls by dose curve; tested in HEK293 cells
LASV entry inh = blocks Lassa virus binding to or entry into cells; 1.2% of 300,000 active; Lassa virus pseudotype entry inhibition, cell reporter; Potency, µM (highest dose often 37.9 µM), actives largely listed as inhibitors; AID 540256; calls by dose curve; tested in HEK293 cells; note: nearly all actives have a fitted effect of over 50% in size
Each line names hits and unclear results; the compound was inactive in the other large screens; ! = not active in a repeat. Hits are enriched below; roughly 7.9% of the tested compounds scored in any of these assays.

O=C(c1ccc2c(=O)n(-c3ccccc3)c(=S)[nH]c2c1)N1CCN(c2ccccc2)CC1	HCV inhibitor 11.2µM, FMDV antiviral inconclusive (no result: Marburg entry inh, LASV entry inh)
CSCCC(NS(=O)(=O)c1ccc(C)cc1)C(=O)N1CCN(C(c2ccccc2)c2ccccc2)CC1 (stereo unspecified)	HCV inhibitor inconclusive, Marburg entry inh inconclusive, LASV entry inh 3.5µM
CC(=O)c1cccc(NC(=O)/C(=C/c2ccncc2)NC(=O)c2ccccc2)c1	none
CC1(c2ccc(Cl)cc2)CC(C)(C)N(C(=O)c2ccccc2)c2ccccc21 (stereo unspecified)	HCMV inh -83, FMDV antiviral inconclusive (no result: HCV inhibitor)
CCc1cccc(C)c1NC(=O)CSc1nnc(CC)n2c1cc1occc12	HCMV inh -69, FMDV antiviral 22µM (no result: HCV inhibitor, Marburg entry inh)
Cc1cc(C)cc(NC(=O)c2cc(S(=O)(=O)N3CCOCC3)cn2C)c1	none (no result: HCV inhibitor, Marburg entry inh)
C/C(=N\N1CCN(C2c3ccccc3-c3ccccc32)CC1)c1cccnc1	FMDV antiviral inconclusive
CC1=C(CO)C(=O)OC([C@@H](C)C2CC[C@H]3C4C[C@H]5O[C@]56[C@@H](O)C=CC(=O)[C@]6(C)C4CC[C@]23C)C1 (stereo partly specified)	HCV inhibitor inconclusive, HCMV inh -106.5, FMDV antiviral 7.08µM (no result: Marburg entry inh, LASV entry inh)
O=C(c1cnc(N2CCN(c3ccccn3)CC2)c2ccccc12)N1CCN(c2cccc(Cl)c2)CC1	HCV inhibitor 5µM, HCMV inh -94, FMDV antiviral 8.9µM, Marburg entry inh inconclusive, LASV entry inh inconclusive
CCc1nc2ccc(C(=O)O)cc2nc1CC	FMDV antiviral inconclusive, Marburg entry inh 2µM, LASV entry inh 15µM
CC1=C(C(=O)OCCc2ccccc2)C(c2ccsc2)NC(=O)N1C (stereo unspecified)	HCMV inh -66.5, LASV entry inh inconclusive
O=C(CCN1Cc2ccccc2OC(c2ccccc2F)C1)N1CCC(N2CCCC(O)C2)CC1 (stereo unspecified)	none (no result: HCV inhibitor, HCMV inh, Marburg entry inh, LASV entry inh)
COc1ccccc1C(=O)NCCC(=O)Nc1nc2ccccc2[nH]1	HCV inhibitor inconclusive
Cc1ccc(/C(N)=N/OC(=O)c2ccc(Cl)cc2Cl)cc1	HCV inhibitor inconclusive, Marburg entry inh 7.1µM, LASV entry inh inconclusive
Cc1cc(-c2ccccc2)c(C#N)c(N)n1	HCV inhibitor 7.9µM, Marburg entry inh inconclusive
CCCCCCNc1nc(-c2ccc(OC)cc2)c(CCC(=O)O)s1	HCMV inh -62
Cc1cc(C(=O)O)ccc1N/C=C1\CCCC(C)C1=O (stereo unspecified)	FMDV antiviral inconclusive, Marburg entry inh 7.9µM, LASV entry inh 13µM
O=C(NC1CCCCC1)c1ccc(S(=O)(=O)NCc2cccnc2)cc1	HCMV inh -61, LASV entry inh inconclusive
COCCCNC(=O)c1ccc([N+](=O)[O-])cc1	none
CC(C)c1ccc(NS(=O)(=O)c2ccc(N3C(=O)CCC3=O)cc2)cc1	Marburg entry inh inconclusive
COc1ccc(-n2c(=O)c3c4c(sc3n(CC(=O)N3CCCCC3C)c2=O)CCC4)c(OC)c1 (stereo unspecified)	none (no result: HCV inhibitor)
O=C(Nc1ccc(S(=O)(=O)N2CCCC2)cc1)C1COc2ccccc2O1 (stereo unspecified)	HCV inhibitor inconclusive (no result: Marburg entry inh, LASV entry inh)
O=C1NC[C@@H](CCCCN2CCN(CCC3CCCCC3)C(=O)C2=O)N(CC2CCCCC2)C1=O	none (no result: HCV inhibitor, Marburg entry inh, LASV entry inh)
Cc1ccc(C(CNS(=O)(=O)c2ccc(Br)cc2)N2CCN(C)CC2)cc1 (stereo unspecified)	HCV inhibitor 8.9µM, Marburg entry inh inconclusive
COCCn1c(C)cc(C2=NNC(=NC3CC3)SC2)c1C	HCV inhibitor inconclusive, HCMV inh -96, FMDV antiviral 1.3µM, Marburg entry inh 0.32µM, LASV entry inh 0.32µM
O=C(Nc1cccc2ncccc12)c1ccc(OCc2ccccc2)cc1	HCV inhibitor 16µM, HCMV inh inconclusive, FMDV antiviral inconclusive (no result: Marburg entry inh, LASV entry inh)
C=CCc1c(C)nc2nc(SCC(=O)Nc3ccc(C)c(C)c3)nn2c1C	HCMV inh -100.0 (no result: HCV inhibitor, Marburg entry inh)
CCC1CN(CC(=O)NCc2ccc3c(c2)OCO3)Cc2ccc(Cl)cc2O1 (stereo unspecified)	none (no result: HCV inhibitor, HCMV inh, Marburg entry inh, LASV entry inh)
CC(C)[C@H]1COCCS(=O)(=O)N1Cc1ccccc1-c1ccc(F)cc1	FMDV antiviral inconclusive (no result: Marburg entry inh, LASV entry inh)
CC(C)Cc1nc2cc(NS(=O)(=O)N(C)C)cc(C(=O)N3CCOc4ccccc4C3)c2n1C	none (no result: HCV inhibitor, HCMV inh, Marburg entry inh, LASV entry inh)
CC(=O)Nc1cccc(NC(=O)c2ccc3[nH]c(C)c(C)c3c2)c1	LASV entry inh inconclusive
COc1ccc(Cl)cc1C(=O)O/N=C(\N)c1ccncc1	HCV inhibitor 22µM
O=C(CSc1nc2ccc([N+](=O)[O-])cc2s1)NCC1CCCO1 (stereo unspecified)	HCV inhibitor inconclusive, HCMV inh -71
CCS(=O)(=O)c1ncc(Cl)c(C(=O)Nc2ccc(S(=O)(=O)N3CCC(C)CC3)cc2)n1	HCV inhibitor inconclusive, HCMV inh -100, FMDV antiviral 14µM, Marburg entry inh inconclusive, LASV entry inh inconclusive
COc1ccc(-n2c(=S)[nH]c3cc(C(=O)Nc4ccc(F)cc4)ccc3c2=O)c(OC)c1	HCV inhibitor inconclusive, HCMV inh -69.7, FMDV antiviral inconclusive, Marburg entry inh inconclusive, LASV entry inh inconclusive
O=C(CSCc1nc2ccccc2[nH]1)N1CCN(c2cccc(Cl)c2)CC1	FMDV antiviral 35µM, Marburg entry inh inconclusive
COC(=O)c1cc(OC)c(OC)cc1NC(=O)c1cccc(C)c1	HCV inhibitor inconclusive, HCMV inh inconclusive
C#CCSc1nnnn1-c1cccc(Cl)c1	HCV inhibitor 25.1µM, Marburg entry inh 3.16µM, LASV entry inh inconclusive
CC(=O)c1ccc(NC(=O)Nc2ncn(Cc3cccc(C)c3)n2)cc1	LASV entry inh 0.65µM
COc1ccc(Cl)cc1NC(=O)CSc1cn(CC(=O)N2CCCCCC2)c2ccccc12	FMDV antiviral inconclusive, LASV entry inh inconclusive (no result: HCV inhibitor, Marburg entry inh)
CCCCN(C)CCCNC(=O)c1cn(CC)c2ccc(S(=O)(=O)N3CCc4ccccc4C3)cc2c1=O	HCV inhibitor inconclusive, HCMV inh -68!, Marburg entry inh 5.6µM
COc1ccccc1NC(=O)N(Cc1ccco1)Cc1cc2cc(C)cc(C)c2[nH]c1=O	HCV inhibitor 3.16µM, FMDV antiviral inconclusive, Marburg entry inh inconclusive, LASV entry inh inconclusive
CC1CCN(S(=O)(=O)c2ccc3c(c2)oc(=O)n3CC(=O)N2c3ccccc3CC2C)CC1 (stereo unspecified)	HCV inhibitor 12.6µM (no result: LASV entry inh)
O=P(Cc1ccccc1)(c1ccccc1)c1ccccc1	none
COc1ccc(N2CC(NC(=O)c3c(F)cccc3Cl)CC2=O)cc1OC (stereo unspecified)	LASV entry inh inconclusive (no result: HCV inhibitor, Marburg entry inh)
CCn1c(/C=C/c2cc(Br)ccc2O)nc2ccccc2c1=O	HCV inhibitor inconclusive, HCMV inh -93, FMDV antiviral inconclusive (no result: Marburg entry inh, LASV entry inh)
CC1CN(S(=O)(=O)c2cccc(C(=O)Nc3ccc4c(c3)CCC4)c2)CC(C)O1 (stereo unspecified)	HCV inhibitor inconclusive, HCMV inh inconclusive, Marburg entry inh 11µM, LASV entry inh inconclusive
CCC(CC)C(=O)Nc1cccc(C(=O)Nc2ccc(S(N)(=O)=O)cc2)c1	none
COc1cccc(NC(=O)CNC(=O)[C@@H]2Cc3ccccc3CN2C(=O)OC(C)(C)C)c1	LASV entry inh inconclusive
